From PubChem BioAssay
The list is not random: actives were taken first. Their share in the collection is about 11%.
Sfp PPTase inh = blocks B. subtilis Sfp PPTase activity | Q9F4F7 | Biochemical Sfp PPTase activity, qHTS | Potency, µM, for inactives: largest response in the series, negative = inhibition, actives largely listed as inhibitors | actives 3.5% (n = 310,000) | AID 1490;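 further: the enzyme is Sfp with the accession as filed and its product quenches rhodamine fluorescence; potency means the concentration at half of the fitted maximal effect; 0% = enzyme reaction without inhibitor and -100% = no enzyme wells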
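After 15 min at room temperature with compound, 15 nM Sfp received 5 uM rhodamine-CoA plus 12.5 uM BHQ-2-ybbR (50 mM Hepes pH 7.6, 10 mM MgCl2). Rate came from the fluorescence difference over 30 min, ex 525/em 598 nm.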
Tau FP inhib = inhibitors of human tau fibril formation. P10636. K18 P301L tau heparin fibrillization, Alexa594 FP, 6 h. Potency, µM (titrated, usually from 57.7 µM), for inactives: top-dose activity, negative = inhibition, hits mostly inhibitors. actives 0.39% (n = 280,000). AID 1468; further: potency means the concentration at half of the fitted maximal effect; nearly all actives have a fitted effect of over 55% in size
Target sequence (P10636 561-689 P618L limits assumed): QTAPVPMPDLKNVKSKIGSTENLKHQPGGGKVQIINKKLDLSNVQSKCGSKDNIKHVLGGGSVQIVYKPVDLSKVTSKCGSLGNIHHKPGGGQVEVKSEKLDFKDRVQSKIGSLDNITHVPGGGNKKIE
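Quantitative HTS format: compounds meet 15 uM recombinant K18 P301L tau and Alexa 594-tau tracer in 100 mM sodium acetate pH 7; 20 uM heparin triggers fibrillization at 37 C over 6 hr; FP gives the signal.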
Tau fluor counter = counter-screen for tau fibril formation inhibitors. tau K18 P301L Alexa594 fluorescence, heparin fibrillization. Potency, µM (doses to about 57.7 µM), inactives show top-dose activity change, negative = decrease. actives 0.93% (n = 280,000). AID 1463; further: potency means the concentration at half of the fitted maximal effect; nearly all actives have a fitted effect of over 55% in size
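Human tau K18 P301L (15 uM unlabeled, 0.24 uM Alexa 594-labeled) in 100 mM sodium acetate pH 7 with 20 uM heparin, 6 hr at 37 C. ThT 30 uM added, 1 hr ambient; Alexa 594 FP and total fluorescence read at 555/632 nm.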
Coupling enz = counter-screen for Giardia aldolase inhibitors: coupling enzyme system | coupling enzyme system counterscreen, AmpLite Red fluorescence | AID 2472 | actives 0.67% (n = 290,000) | activity change, negative = inhibition, % at 58.2 µM, hits read low; in the data active means activity change below about -30%
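Compounds tested against the coupling enzymes alone at 57.5 uM final; readout was AmpLite Red fluorescence (525/598 nm) after 20 min at RT.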
Tau ThT inhib = inhibitors of human tau fibril formation, thioflavin T binding; recombinant tau K18 P301L (four-repeat tau fragment), heparin-induced fibrillization, ThT fluorescence; Potency, µM (titrated, usually from 57.4 µM), for the others: at the top dose activity, negative = inhibition, usual class: inhibitors; actives 2.1% (n = 270,000); AID 1460; further: potency means the concentration at half of the fitted maximal effect; nearly all actives have a fitted effect of over 55% in size
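In this qHTS, human K18 P301L tau is incubated with compound and heparin for 6 hr at 37 C, and Thioflavin T fluorescence then reports fibril load.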
G9a block = blocks human histone lysine methyltransferase G9a | Q96KQ7 | G9a H3K9 monomethylation, AlphaScreen, 2 h | Potency, µM (titrated, usually from 102 µM), inactives show at the highest dose activity, negative = inhibition, actives largely listed as inhibitors | actives 8.8% (n = 350,000) | AID 504332; further: potency means the concentration at half of the fitted maximal effect; nearly all actives have a fitted effect of over 75% in size
Target sequence (Q96KQ7 913-1193 limits assumed): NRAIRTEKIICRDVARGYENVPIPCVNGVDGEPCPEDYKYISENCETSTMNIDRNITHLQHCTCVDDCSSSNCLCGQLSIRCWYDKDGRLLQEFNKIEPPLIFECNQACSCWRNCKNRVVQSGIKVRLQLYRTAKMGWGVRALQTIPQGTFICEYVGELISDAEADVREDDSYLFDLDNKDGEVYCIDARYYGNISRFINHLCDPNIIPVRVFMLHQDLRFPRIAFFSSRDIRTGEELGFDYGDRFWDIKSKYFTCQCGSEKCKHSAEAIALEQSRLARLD
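Step 1: enzyme (final 20 nM) with compound, 15 min RT. Step 2: substrate peptide 500 nM and SAM 20 uM, 2 h RT. Step 3: anti-H3K9me1 antibody and AlphaScreen beads, 10 min, then plate read.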
The depositor's hits bear a star; ? = inconclusive; · = not tested or not shown; ! = not confirmed by another sample; [ ] = dose if it differs, or a comment. Unless noted, the call rests on the fitted dose curve; in most records, active means well fitted curve in the direction sought with a large enough effect; inconclusive means small, poorly fitted or top-dose-only effect, or another doubt; inactive means no such curve, though single readings can be large; an effect the other way counts as inactive or inconclusive. Unless noted, on the % scale 0 is the no-effect control and ±100 the full control effect.

SMILES	Sfp PPTase inh	Tau FP inhib	Tau fluor counter	Coupling enz	Tau ThT inhib	G9a block
O=C(NCCS(=O)(=O)N1CCC2(CC1)OCCO2)c1ccc(F)cc1	·	·	·	·	·	0%[0.501 µM]
CCOc1cc(C(=S)N2CCOCC2)ccc1OS(=O)(=O)c1ccccc1[N+](=O)[O-]	3%	0%	-11%	-9	-12%	10µM*
COc1ccc(NS(=O)(=O)c2cc([N+](=O)[O-])ccc2N/N=C\c2c(C)[nH]c3ccccc23)cc1	17%	6%	3.2µM*[quencher]	0	2.5µM*	?
CCn1c(C(=O)N2CCC(C(=O)NCc3ccc4c(c3)OCO4)CC2)cc2sccc21	3%	1%	-14%	0	-8%	45µM*
Cc1ccsc1C(=O)Nc1ccc(OCc2ccccc2)cc1	20%	·	·	2	·	11%
Cc1ccc(/C=N/N2CCN(c3ccccn3)CC2)o1	4%	12%	-7%	0	?	-47%
CCC1C2CN(C(C)=O)CC=C2C(C#N)=C(N)C1(C#N)C#N (centres undefined)	10%	?	-13%	-2	?	45µM*
NC(=O)c1sc2nccc(Nc3ccccc3)c2c1N	40µM*	-10%	-16%	0	-9%	?
Cc1ccc(-c2nc3ccccc3[nH]2)cc1NC(=O)COc1ccccc1[N+](=O)[O-]	·	?	-20%	·	?	2%[59 µM]
CC(C)=CCN1CCN(Cc2cnc(N3CCCC3)s2)CC1CCO (centres undefined)	9%	3%	3%	-2	1%	-6%
Cc1cc(NC(=O)CCc2nc3cccnc3n2-c2ccccc2)ccc1Br	·	5%	-28%	·	-7%	?
CCn1c(C)[n+](Cc2ccccc2)c2ccc(C(=O)OC)cc21	-8%	7%	1%	-1	-1%	32µM*
COc1ccc(CC(=O)NCc2ccc3c(c2)CCN3C(=O)c2ccc(C)cc2)cc1OC	·	6%	-1%	·	-5%	3%[59 µM]
Cc1ccc(-c2nc3c(c(SCC(=O)Nc4ccccc4Cl)n2)Cc2c(CO)cnc(C)c2O3)cc1	·	1%	3%	·	2%	5%[59 µM]
COc1ccc(O)c(C(=O)c2cnc3nc4ccccc4n3c2)c1	-5%	-1%	-5%	-1	?	32µM*
CCOc1ccc(CCNC(=O)c2oc3c(c2C)-c2[nH]ncc2CC3)cc1OCC	4%	-4%	-13%	-24	?	45µM*
COc1ccc(NC(=O)C2CCCN(CCCc3ccccc3)C2)cc1OCC(C)C (centres undefined)	-2%	·	·	0	·	·
NS(=O)(=O)c1ccc(NC(=O)COC(=O)c2cnc(Cl)c(Cl)c2)cc1	6%	-3%	-5%	3	-12%	·
CC1(C)CC(=O)c2sc(NS(=O)(=O)c3ccc(Cl)cc3)nc2C1	10%	·	·	5	·	35µM*
CCc1ccc(CN(Cc2ccco2)C(=O)c2ccc(OC)cc2)cc1	·	4%	-10%	·	?	11%[59 µM]
CCOC(=O)c1nc[nH]c1C	21%	8%	3%	0	7%	?
Cc1ccc(-c2nc3nc4ccccc4nc3n2Cc2ccco2)cc1	?	0%	5%	-3	-11%	?
O=C(c1cc(COc2cccc(C(F)(F)F)c2)on1)N1C[C@@H]2CCC[C@H]1C2	-9%	·	·	·	·	132%
CCc1ccc2[nH]c(C(=O)Nc3ccc4c(c3)OCO4)cc2c1	-2%	17%	?	-1	?	22µM*
Cc1c(C(=O)Nc2cccc(Cl)c2)c2ccccn2c1CCc1ccncc1	-4%	8%	-26%	-6	?	-15%[59 µM]
SMILES	Sfp PPTase inh	Tau FP inhib	Tau fluor counter	Coupling enz	Tau ThT inhib	G9a block
Cc1ccc(C(=O)O)cc1NC(=S)NC(=O)Cc1ccccc1	5%	4%	2%	8	5%	-7%
CCOC(=O)c1c(NC(=S)Nc2cccnc2)sc(C)c1C	-40%	-12%	-26%	1	-5%	45µM*
COc1ccccc1/C=C/C=N/Nc1cccc(C(=O)O)c1	-8%	·	·	1	·	-4%
CC1CN(c2ccc(NC(=S)Nc3ccc(N4CC(C)OC(C)C4)cc3)cc2)CC(C)O1 (centres undefined)	-14%	1%	?	-1	·	45µM*
COc1ccc2[nH]cc(CCNc3ccnc(-c4cccnc4)n3)c2c1	-20%	·	·	-1	·	5%[0.501 µM]
[O-]/C(=C(\C(=S)Nc1ccc(SC(F)F)cc1)[n+]1ccccc1)c1ccc(Cl)cc1Cl	14%	-4%	-25%	1	?	35µM*
O=C1C(=O)N(c2ccccn2)C(c2ccc(F)cc2)/C1=C(/O)c1ccc(Br)cc1 (centres undefined)	18%	·	·	6	·	14%[0.501 µM]
S=C1NC2=C(CCCC2)C2(CCCCC2)N1	10%	2%	-2%	1	-5%	7.1µM*
O=C1C(=O)N(c2ccccn2)C(c2ccc(Br)cc2)/C1=C(/O)c1ccc(Br)cc1 (centres undefined)	15%	·	·	10	·	45µM*
COc1ccc(NC(=O)c2ccc3oc(=O)c(S(=O)(=O)c4ccc(C)cc4)cc3c2)cc1OC	·	-6%	-9%	·	-1%	7%[59 µM]
CCn1c(=O)c(C(=O)CN2CCOCC2)c(N)n(Cc2ccccc2)c1=O	-13%	5%	4%	0	1%	3%[59 µM]
O=[N+]([O-])c1ccc(Cl)c(CN2CCCCCC2)c1	-4%	·	·	0	·	25µM*
O=C1Cc2cc(CCN3CCN(c4nsc5ccccc45)CC3)c(Cl)cc2N1	-15%	?	-28%	-6	?	11µM*
CC[C@H](C)[C@H](NC(N)=O)C(=O)Nc1ccc(OC)c(Cl)c1	9%	-9%	0%	0	10%	-2%
O=C1/C(=C/c2cccc(Br)c2)SC(=S)N1/N=C/c1cc([N+](=O)[O-])ccc1O	-18%	·	·	4	·	40µM*
O=C(COC(=O)CNC(=O)c1ccc(Cl)cc1Cl)NC(=O)NCc1ccccc1	·	·	·	·	·	56µM*
CC(=O)c1ccc(NC(=O)c2cc(C)nc3ccccc23)cc1	10%	·	·	-1	·	-2%
CCCc1ccc(S(=O)(=O)N2CCC(c3nnc(-c4cccc(C)c4)o3)CC2)cc1	·	-1%	-15%	·	?	8.9µM*
CCN(CC)C(=O)CSc1nc(-c2ccc(C)cc2)nc2c1Cc1c(CO)cnc(C)c1O2	·	3%	10%	·	?	14µM*
